Data reported in ChEMBL document CHEMBL1201862, “PubChem BioAssay data set” (2004).
The whole screen tested about 57,000 […], of which about 4,900 (8.6%) were called active. Cut-off read from the data, not from the text of the source: active = GI50 up to about 1.1 µM and inactive = higher. For the sample, actives were picked, then their nearest neighbours and some […] at random. Entries with a potency or affinity are not part of this list.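 Tested at 5 concentrations; 48 h exposure; 96-well plates; endpoints linearly interpolated, else capped at highest concentration. Here, GI50 denotes the concentration required for 50% inhibition of growth.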

system: MOLT-4; assay: NCI tumour cell line growth inhibition, 48 h

Substance	GI50 [nM]
cis-Bis[[(trimethylsilyl)methyl]amino]tetrachloroplatinum(IV), CHEMBL2146191	2000
[Bis(aminomethyl)ethylmethylsilane]tetrachloroplatinum(IV), CHEMBL2146192	531
[Bis(aminomethyl)tetramethylenesilane]tetrachloropaltinum(IV), CHEMBL2146189	824
[Bis(aminomethyl)dimethylsilane]tetrachloroplatinum(IV), CHEMBL2146190	1680
CISPLATIN, CHEMBL11359	1430
mu-(1,7-nanodiamine-N,N')bis-(cis-aminedichloroplatimum (II)), CHEMBL2146215	592
[Bis(aminomethyl)tetramethylenesilane]dichloropaltinum(II), CHEMBL2146205	2090
[Bis(aminomethyl)diethylsilane]tetrachloroplatinum(IV), CHEMBL2146203	561
[Bis(aminomethyl)dimethylsilane]dichloroplatinum (II), CHEMBL2146201	5000
[Bis(aminomethyl)pentamethylenesilane]dichloropaltinum(II), CHEMBL2146202	325
[Bis(aminomethyl)pentamethylenesilane]tetrachloropaltinum(IV), CHEMBL2146204	505
